Assay outcomes deposited in PubChem BioAssay by National Center for Advancing Translational Sciences (NCATS).
Most compounds without a hit are left out; they make up all but 10% or so of the library.
JMJD2A Tudor: qHTS Assay for Inhibitors of JMJD2A-Tudor Domain. Lysine-specific demethylase 4A (Homo sapiens), O75164. AlphaScreen JMJD2A-Tudor / H3K4me3 peptide binding. Potency, µM (doses to about 114 µM), most hits filed as inhibitors. hit rate 4.4% among 390,000; further: nearly all actives have a fitted effect of over 50% in size
Six1-Eya2 inh: qHTS Assay for Inhibitors of the Six1/Eya2 Interaction; hit rate 0.56% among 360,000; AlphaScreen GST-Six1/His-Eya2 binding, biochemical; active compounds read low; activity change, % (no concentration beside the values); Homeobox protein SIX1 (Homo sapiens) + Protein phosphatase EYA2 (Homo sapiens), …; in the data active means activity change below about -65%; inconclusive means mostly about -30% to -63%
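AlphaScreen with GST-Six1 and His-Eya2 (5X mix: 250 nM and 500 nM), glutathione donor and nickel acceptor beads; buffer 50 mM Tris pH 8.0, 300 mM NaCl, 1 mM TCEP; 1 h at 37 C in the dark.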
G9a block: qHTS Assay for Inhibitors of Histone Lysine Methyltransferase G9a | Potency, µM (doses to about 102 µM), hits mostly inhibitors | Histone-lysine N-methyltransferase EHMT2 (Homo sapiens), Q96KQ7 | G9a H3K9 monomethylation, AlphaScreen, 2 h | AID 504332, 2011 | hit rate 8.8% among 350,000; further: nearly all actives have a fitted effect of over 75% in size
Target sequence (Q96KQ7 913-1193 limits assumed): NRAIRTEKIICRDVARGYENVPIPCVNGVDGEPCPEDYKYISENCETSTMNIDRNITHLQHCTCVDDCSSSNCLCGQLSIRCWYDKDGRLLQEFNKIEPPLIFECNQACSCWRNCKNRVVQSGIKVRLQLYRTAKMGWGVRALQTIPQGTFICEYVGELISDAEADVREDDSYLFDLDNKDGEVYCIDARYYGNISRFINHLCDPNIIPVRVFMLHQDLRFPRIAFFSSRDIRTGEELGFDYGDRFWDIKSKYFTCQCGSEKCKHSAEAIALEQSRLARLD
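G9a (20 nM) was preincubated 15 min with compound, then reacted 2 h at room temperature with 500 nM biotin-H3K9 peptide and 20 µM SAM. Monomethyl-H3K9 detected by AlphaScreen using anti-H3K9me1 antibody.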
HP1b chromo inh: HTS for Inhibitors of HP1-beta Chromodomain Interactions with Methylated Histone Tails. Chromobox protein homolog 1 (Homo sapiens), P83916. AlphaScreen HP1-beta / biotin-H3K9me3 peptide binding. Potency, µM (top dose mostly 114 µM), most hits filed as inhibitors. hit rate 0.56% among 390,000. AID 540317, 2011; further: nearly all actives have a fitted effect of over 70% in size
Target sequence (P83916 whole entry, looked up): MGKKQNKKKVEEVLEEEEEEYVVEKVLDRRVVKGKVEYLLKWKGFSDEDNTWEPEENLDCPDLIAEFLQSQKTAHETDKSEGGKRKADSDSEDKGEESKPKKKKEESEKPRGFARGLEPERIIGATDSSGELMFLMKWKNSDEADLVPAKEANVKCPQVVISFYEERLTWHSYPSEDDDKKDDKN
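HP1-beta protein (50 nM final) preincubated 30 min at room temperature with biotinylated H3(1-18)K9me3 peptide (50 nM) in PBS pH 7.4, 0.01% Tween-20, then compound added for 30 min. AlphaScreen streptavidin donor/nickel chelate acceptor beads (10 ug/mL final), 30 min dark, luminescence read.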
CtBP-E1A inh: qHTS Assay for Inhibitors of the CtBP/E1A Interaction | CtBP / adenovirus E1A interaction (AlphaScreen) | AlphaScreen GST-E1A/His-CtBP binding, 1536-well; active compounds read low | hit rate 0.49% among 340,000 | AID 651724, 2012 | activity change, % (concentration not given with the values); in the data active means activity change below about -65%; inconclusive means mostly about -30% to -63%
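Steps: dispense buffer (Tris pH 8.0, NaCl 300 mM, TCEP 1 mM, BSA, Tween 20); add 5X protein mix (GST-E1A, His-CtBP, 125 nM each); pin 23 nL compound; 2 h at 37 °C, dark; add 5X beads (50 ug/mL); 1 h; read.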
BAZ2B block: qHTS Assay for Inhibitors of BAZ2B; Bromodomain adjacent to zinc finger domain protein 2B (Homo sapiens), Q9UIF8; AlphaScreen BAZ2B-H3K14Ac peptide displacement; hit rate 4.4% among 360,000; Potency, µM (top dose mostly 114 µM), usual class: inhibitors; further: nearly all actives have a fitted effect of over 60% in size
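Multi-concentration screen (max 110 uM) measuring displacement of acetylated histone H3 peptide from BAZ2B by AlphaScreen, using 50 nM protein, 50 nM peptide and 10 ug/mL streptavidin donor plus Ni-chelate acceptor beads.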
A number is an active result; n = inactive; u = inconclusive; x = not tested or not shown; [ ] = another dose, or the depositor's remark. Unless noted, the call rests on the fitted dose curve; in most records, active means well fitted inhibition curve with a large enough effect; inconclusive means small, poorly fitted or top-dose-only effect; inactive means no such curve, though single readings can be large or run the other way.

SMILES	JMJD2A Tudor	Six1-Eya2 inh	G9a block	HP1b chromo inh	CtBP-E1A inh	BAZ2B block
CCN1CCN(C(=O)COCc2cc(-c3ccc4c(c3)OCO4)on2)CC1	n	n	u	n	n	n
COc1ccc(N2CCN(C(=O)CS(=O)(=O)c3cccc4nsnc34)CC2)cc1	n	x	n	n	x	n
CN(C)c1ccc(C(CNS(=O)(=O)c2ccc(Br)cc2)N2CCOCC2)cc1 (centres undefined)	u	x	u	u	x	45µM
Cc1ccc2[nH]c(=O)c(C3C(C#N)=C(N)Oc4c3ccc3cccnc43)cc2c1 (centres undefined)	n	u	u	n	-92	u
COc1ccc(-n2nc(C(=O)O)c3ccccc3c2=O)c(OC)c1	n	n	n[12.7 µM]	n	n	n
COc1cc(-c2nn3c(COc4ccccc4)nnc3s2)cc(OC)c1OC	n	n	5.01µM	u	n	n
COc1ccc(C)cc1NC(=O)CN1C(=O)CCc2cc(S(=O)(=O)N3CCOCC3)ccc21	u	x	n	n	x	u
CC(=O)c1csc(-c2cccc(-c3nc4ccc(Cl)cn4c3NC3CCCCC3)c2)c1	u	n	n[2.33 µM]	n	n	56.2µM
Cn1c(=O)n(C)c2cc(N3CCOCC3)c(NS(=O)(=O)c3ccc(Br)cc3)cc21	n	x	u	n	x	50.1µM
Cc1cc(OC(=O)c2ccc(S(=O)(=O)N3CCOCC3)cc2)c([N+](=O)[O-])c(=O)[nH]1	n	n	56µM	n	n	u
C=CCc1cccc2cc(C(=O)Nc3ccccc3C(=O)O)c(=O)oc12	n	n	13µM	n	n	50µM
CC(=O)Nc1ccc(NS(=O)(=O)c2ccc(CN3C(=O)c4cccnc4C3=O)cc2)cc1	n	n	n	n	n	79µM
CCN1CCCC1CNC(=O)c1cc(OC)c(OC)c(OC)c1 (centres undefined)	n	n	n	n	n	n
CCOC(=O)c1[nH]c(=S)[nH]c1C	5.01µM	n	x	n	n	x
CC1=C(C(=O)Nc2cccnc2)C(c2ccccc2)n2nc(SCc3ccccc3F)nc2N1 (centres undefined)	n	x	n	n	x	n
C/C(=N\Nc1cc(C(F)(F)F)ccc1Cl)c1ccncc1	n	n	40µM	n	n	n
O=S(=O)(c1ccccc1)c1nc(-c2ccc(Cl)cc2)oc1NCCCN1CCOCC1	u	n	45µM	n	n	n
Cn1cc(C=C2C(=O)CC(C)(C)CC2=O)c2ccccc21	u	n	45µM	n	n	u
CCN(CC)CCCNC(=O)C1CCN(S(C)(=O)=O)CC1	n	x	n	n	x	n
CC12CCC(C(=O)NCCCn3ccnc3)(OC1=O)C2(C)C (centres undefined)	n[11.4 µM]	n	16µM	n	n	n
O=C(Nc1ccc(F)cc1)c1oc2ccccc2c1NC(=O)C12CC3CC(CC(C3)C1)C2	n	x	n	n	x	n
CCOC(Cn1c(SCc2cc(C(C)=O)ccc2OC)nc2ccccc2c1=O)OCC	n	n	n	n	n	n
Cc1oc(-c2ccc(C(=O)NCCC(C)C)cc2)nc1CS(=O)(=O)c1ccccc1	n	x	n	n	x	n
CCOC(=O)c1sc2nc(CSc3ccccc3)nc(N3CCCN(C)CC3)c2c1C	14µM	n	45µM	u	x	50µM
COc1ccccc1Nc1nn2c(=O)c3ccc(C(=O)NCCC4=CCCCC4)cc3nc2s1	n	x	n	n	x	n
SMILES	JMJD2A Tudor	Six1-Eya2 inh	G9a block	HP1b chromo inh	CtBP-E1A inh	BAZ2B block
CN1c2ccccc2C(C)(C)C12C=Nc1c(ccc3ccccc13)O2 (centres undefined)	u	n	x	n	n	50.1µM
CC1=CC(=Nc2c(C)n(C)n(-c3ccccc3)c2=O)C=C(C)C1=O	n	n	39.8µM	u	n	n
O=C(CSc1nccn1C1CCCC1)Nc1ccccc1	n	x	n	n	x	n
CC(=O)N1CCc2cc(Br)cc(S(=O)(=O)NCCc3ccc(Cl)cc3)c21	n	x	n	n	x	n
Cc1ccc(S(=O)(=O)c2nnn(CC(=O)Nc3ccccc3C)c2N)cc1	n	x	n	n	x	n
Cc1ccc(C)c(CN2C(=O)c3ccccc3S(=O)(=O)c3ccc(C(=O)Nc4ccccc4C(F)(F)F)cc32)c1	n	x	n	n	x	n
COc1ccc(OC)c(S(=O)(=O)N/N=C(/C)c2ccc3c(c2)OCO3)c1	n	n	32µM	n	n	n
CN(CC(=O)Nc1ccc(N2CCOCC2)cc1)C(=O)CCCOc1ccc(Cl)cc1Cl	n	u	20µM	n	n	u
CCOC(=O)c1ccc(N=Cc2nc(-c3ccccc3)oc2OC(C)=O)cc1	n	n	7.9µM	n	n	n
N#C/C(=C\c1cccs1)C(=O)Nc1ccccn1	n	n	56µM	n	n	n
Cc1cc(OCC(=O)N2CCCC2)ccc1Cl	n	n	n	n	n	n
CCOC(=O)c1sc2nc(SCC(=O)NCc3ccco3)n(Cc3ccccc3)c(=O)c2c1C	n	n	n	n	n	n
O=C(Cc1ccc(S(=O)(=O)N2CCOCC2)s1)NCC(=O)Nc1ccccc1Br	n	n	n[0.501 µM]	n	n	n
CCC(C)NC(=O)c1ccccc1NC(=O)C1COc2ccccc2O1 (centres undefined)	n	n	n	n	x	n
C=CCNCCOCCOc1ccccc1-c1ccccc1	50.1µM	n	x	n	x	79.4µM
O=C(NC1CCCC1)c1ccc(CSc2nc3cccnc3n2Cc2ccccc2F)cc1	n	x	u	n	x	n
COc1cc(NC(=O)CN2CCCN(S(=O)(=O)c3ccc(F)cc3)CC2)cc(OC)c1	n	x	n	n	x	n
Cc1ncc(CO)c(/C=N/Nc2ccc(C(F)(F)F)cn2)c1O	u	-75	n	n	-96	20µM
CCOc1ccc(-c2csc(NC(=O)c3ccco3)n2)cc1	n	n	40µM	n	x	n
Cc1cccc(Nc2nc(N)c([N+](=O)[O-])c(N3CCC(C)CC3)n2)c1	31.6µM	n	50.1µM	u	n	u
COc1cccc(NC(=O)/C(C#N)=C/c2c(C)n(Cc3ccc(Cl)cc3)c3ccccc23)c1	n	x	n	n	x	n
CCOc1ccccc1CNC(=O)c1cnc2sc(N3CCCCCC3)nn2c1=O	n	x	n	n	x	n
CCCCC1=CC2=CC(=O)C(C)(OC(=O)CC)C(=O)C2=CO1 (centres undefined)	u	n	x	u	x	x
